Experimental data as given in paper PMC7862700, “An all-to-all approach to the identification of sequence-specific readers for epigenetic DNA modifications on cytosine”.

How the values were obtained:
Experiment in all cases: DAPPL (digital affinity profiling via proximity ligation, sequencing); 10 mM Tris-HCl pH 7.5, 50 mM NaCl, 1 mM DTT, 4% glycerol, room temperature, 30 min; GST-TFs on glutathione beads, 16-mer random dsDNA library, 0.1% formaldehyde crosslink after washing; high values mean tight binding
Conditions in all cases: protein: recombinant; tags: N-terminal GST; dsDNA, one strand shown
GABPA = target: T1, GABPA (Homo sapiens, UniProt Q06546 1-454)
T1 sequence: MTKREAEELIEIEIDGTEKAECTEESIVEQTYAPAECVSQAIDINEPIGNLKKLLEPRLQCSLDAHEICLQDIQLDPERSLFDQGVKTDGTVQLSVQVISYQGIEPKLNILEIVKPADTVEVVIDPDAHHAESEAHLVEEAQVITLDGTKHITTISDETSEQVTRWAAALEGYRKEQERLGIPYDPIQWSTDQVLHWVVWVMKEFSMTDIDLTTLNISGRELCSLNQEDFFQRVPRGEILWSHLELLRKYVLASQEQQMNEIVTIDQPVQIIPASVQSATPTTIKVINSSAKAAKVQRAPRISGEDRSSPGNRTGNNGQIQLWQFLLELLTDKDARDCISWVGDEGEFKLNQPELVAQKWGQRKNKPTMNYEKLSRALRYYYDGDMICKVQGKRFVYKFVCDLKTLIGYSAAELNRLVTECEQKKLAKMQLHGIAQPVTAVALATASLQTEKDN
How it was run: (§1)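 A tag-only sample was pooled with DNA-barcoded human transcription factors that had been expressed in yeast as GST fusions and captured on glutathione beads. The pools were incubated for 30 min at room temperature with 200 nmole of a random double-stranded 16-mer DNA library in Tris/NaCl/DTT/glycerol buffer, then washed, crosslinked with 0.1% formaldehyde, proximity-ligated (BsaI/T4 ligase, 1 h, 37 °C), PCR-amplified and sequenced on an Illumina NextSeq500. Binding signal is each hexamer's read frequency for a factor divided by its frequency for the tag-only sample.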

ETV5 = ETV5 (Homo sapiens, UniProt P41161 1-510)
ETV5, sequence (P41161 whole entry): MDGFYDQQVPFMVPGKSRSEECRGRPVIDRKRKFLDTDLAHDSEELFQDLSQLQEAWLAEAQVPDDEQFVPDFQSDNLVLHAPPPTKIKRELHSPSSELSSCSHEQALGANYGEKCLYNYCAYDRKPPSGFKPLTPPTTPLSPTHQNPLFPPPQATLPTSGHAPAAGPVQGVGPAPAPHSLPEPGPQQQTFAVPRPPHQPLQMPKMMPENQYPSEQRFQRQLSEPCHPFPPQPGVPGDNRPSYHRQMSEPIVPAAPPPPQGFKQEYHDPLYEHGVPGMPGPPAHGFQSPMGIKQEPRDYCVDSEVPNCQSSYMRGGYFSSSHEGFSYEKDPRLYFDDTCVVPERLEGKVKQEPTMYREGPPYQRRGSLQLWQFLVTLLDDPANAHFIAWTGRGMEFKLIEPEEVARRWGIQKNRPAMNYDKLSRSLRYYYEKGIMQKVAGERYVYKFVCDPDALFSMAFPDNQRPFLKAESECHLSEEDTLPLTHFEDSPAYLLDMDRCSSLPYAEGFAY
How it was run: as §1

ELF3 = target: T2, ELF3 (Homo sapiens, UniProt P78545 1-371)
T2 sequence: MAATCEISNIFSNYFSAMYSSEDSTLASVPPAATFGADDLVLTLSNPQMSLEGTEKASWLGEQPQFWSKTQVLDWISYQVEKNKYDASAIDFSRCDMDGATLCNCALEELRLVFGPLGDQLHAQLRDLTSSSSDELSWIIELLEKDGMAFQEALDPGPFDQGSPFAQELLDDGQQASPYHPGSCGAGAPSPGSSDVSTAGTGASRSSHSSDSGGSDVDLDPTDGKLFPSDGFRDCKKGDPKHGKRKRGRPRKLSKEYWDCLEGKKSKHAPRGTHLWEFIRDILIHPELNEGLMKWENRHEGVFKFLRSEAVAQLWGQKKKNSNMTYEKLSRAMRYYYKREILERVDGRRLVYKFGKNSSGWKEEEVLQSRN
How it was run: as §1

ETV3 = target: T3, ETV3 (Homo sapiens, UniProt P41162-2 1-143)
T3 sequence: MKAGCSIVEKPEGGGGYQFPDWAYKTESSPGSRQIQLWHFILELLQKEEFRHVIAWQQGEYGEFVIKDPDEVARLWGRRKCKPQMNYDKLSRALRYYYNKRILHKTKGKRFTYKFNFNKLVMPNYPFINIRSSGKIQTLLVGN
How it was run: as §1

EHF = target: T4, EHF (Homo sapiens, UniProt Q9NZC4 1-300)
T4 sequence: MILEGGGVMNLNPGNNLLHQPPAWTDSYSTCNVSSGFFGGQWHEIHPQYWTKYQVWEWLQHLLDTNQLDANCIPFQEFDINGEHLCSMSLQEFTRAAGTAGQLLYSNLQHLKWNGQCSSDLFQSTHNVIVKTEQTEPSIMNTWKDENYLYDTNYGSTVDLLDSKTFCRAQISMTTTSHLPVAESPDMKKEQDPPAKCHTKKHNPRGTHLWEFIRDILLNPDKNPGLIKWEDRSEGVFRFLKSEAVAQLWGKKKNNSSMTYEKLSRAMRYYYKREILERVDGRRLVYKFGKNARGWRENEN
How it was run: as §1

ELK4 = target: T5, ELK4 (Homo sapiens, UniProt P28324-2 1-405)
T5 sequence: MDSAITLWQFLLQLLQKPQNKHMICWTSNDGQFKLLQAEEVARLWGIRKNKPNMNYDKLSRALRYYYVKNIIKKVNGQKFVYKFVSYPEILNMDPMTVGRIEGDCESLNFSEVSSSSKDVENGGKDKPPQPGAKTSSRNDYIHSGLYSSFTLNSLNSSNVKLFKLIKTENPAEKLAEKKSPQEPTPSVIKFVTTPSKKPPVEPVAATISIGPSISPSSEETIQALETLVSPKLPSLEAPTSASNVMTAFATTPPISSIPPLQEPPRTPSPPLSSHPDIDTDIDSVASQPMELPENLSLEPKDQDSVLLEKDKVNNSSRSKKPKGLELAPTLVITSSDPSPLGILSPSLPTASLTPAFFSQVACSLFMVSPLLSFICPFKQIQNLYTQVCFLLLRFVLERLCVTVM
How it was run: as §1

Sequence | binding signal (GABPA) | binding signal (ETV5) | binding signal (ELF3) | binding signal (ETV3) | binding signal (EHF) | binding signal (ELK4)
GAGCTT | 1.08 fold enrichment (6-mer frequency, TF over GST control) | 1.04 fold enrichment (6-mer frequency, TF over GST control) | 1.04 fold enrichment (6-mer frequency, TF over GST control) | 1.03 fold enrichment (6-mer frequency, TF over GST control) |  | 
GACTTA | 1.03 fold enrichment (6-mer frequency, TF over GST control) | 1.01 fold enrichment (6-mer frequency, TF over GST control) |  | 1.02 fold enrichment (6-mer frequency, TF over GST control) | 1.04 fold enrichment (6-mer frequency, TF over GST control) | 1 fold enrichment (6-mer frequency, TF over GST control)
